Bioassay records from PubChem BioAssay.
KB-3-1 cytotox – kills parental KB-3-1 adenocarcinoma cells; KB-3-1 viability, CellTiter-Glo ATP luminescence, 72 h; 400,000 compounds, 1.4% hits; AID 1347075; Potency, µM (series often up to 46.1 µM), most hits filed as cytotoxic; note: nearly all actives have a fitted effect of over 60% in size
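72 h, 37 °C compound treatment of KB-3-1 parental cells; CellTiter-Glo added, 10 min, luminescence read. Data corrected against DMSO-only plates and normalized before curve fitting.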
HT1080-NT tox – kills 2HG-producing HT-1080-NT fibrosarcoma cells; 360,000 compounds, 1.6% hits; HT-1080-NT fibrosarcoma viability, CellTiter-Glo ATP luminescence, 48 h; Potency, µM (doses to about 46.1 µM), usual class: cytotoxic;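 note: NT is the 2HG producing partner of a matched IDH1 knockdown line; nearly all actives have a fitted effect of over 55% in size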
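A 48-hour cytotoxicity screen used HT-1080-NT cells plated 2 hours before compound delivery. ATP-based CellTiter-Glo luminescence measured viability, normalized to DMSO and no-cell controls.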
MCF10A rerep – induces DNA re-replication in MCF 10a normal breast cells. MCF 10A DNA re-replication, Hoechst nuclear intensity, 48 h. Potency, µM (titrated, usually from 46.1 µM), most hits filed as activators. 350,000 compounds, 2.9% hits; note: nearly all actives have a fitted effect of over 50% in size
SW480 rereplic – DNA re-replication induction in SW480 cells; Potency, µM (series often up to 46.1 µM), usual class: activators; AID 624297; 340,000 compounds, 1.8% hits; SW480 DNA re-replication, Hoechst DNA content imaging, 48 h; note: nearly all actives have a fitted effect of over 55% in size
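Image-based read-out: total Hoechst fluorescence of nuclei (405 nm excitation, 500-530 nm emission), with hits raising the fraction of high-intensity nuclei. SW480 colon cells incubated 48 hr with compounds at 37 C.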
KB-V1 MDR tox – kills drug-selected multidrug resistant KB-V1 cells. KB-V1 MDR cells viability, CellTiter-Glo, 72 h. Potency, µM (series often up to 46.1 µM), hits mostly cytotoxic. AID 1347076. 400,000 compounds, 3.4% hits; note: nearly all actives have a fitted effect of over 60% in size
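Cytotoxicity toward P-gp-expressing KB-V1 cells was determined as loss of CellTiter-Glo luminescence after 72 h at 37 degrees C. Compounds were tested in quantitative HTS format across a concentration range, with curves fitted to normalized data.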
HT1080 IDH1KD tx – toxicity to HT-1080 IDH1 knockdown cells (counter line) | Potency, µM (highest dose often 46.1 µM), most hits filed as cytotoxic | AID 686971 | 360,000 compounds, 2% hits | HT-1080 IDH1 knockdown viability, ATP luminescence, 48 h
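Cytotoxicity counter-line: IDH1KD HT-1080, 48 h, CellTiter-Glo. Curves classed by r2, magnitude and activity.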
A number is an active result; . = inactive; ? = inconclusive; / = not tested or not shown; ! = repeats disagree; [ ] = another dose, or the depositor's remark. This is a sample that favours compounds with a hit; in the whole collection about 7.9% have one here. Calls come from the whole dose curve; as a rule, active = well fitted curve in the direction sought with a large enough effect; inconclusive = small, poorly fitted or top-dose-only effect, or another doubt; inactive = no such curve, though single readings can be large; an effect the other way counts as inactive or inconclusive.

SMILES	KB-3-1 cytotox	HT1080-NT tox	MCF10A rerep	SW480 rereplic	KB-V1 MDR tox	HT1080 IDH1KD tx
C[N+]1(CC2COC(c3ccco3)O2)CCCCC1 (stereo unspecified)	.	.	.	.	.	.
CSc1cccc(NP2(=O)OCC(C)([N+](=O)[O-])CO2)c1 (stereo unspecified)	.	.	.	.	.	.
O=C(CCN1CC2CCC(CC2)C1)c1cccs1	.	.	10.3µM	?	.	?
C#C[C@]1(O)CCC2C3C(=O)C=C4C(Cl)=CCC[C@]4(C)C3CC[C@@]21C (stereo partly specified)	.	10µM	18µM	?	.	33µM
O=c1c2ccccc2nc(/C=C/c2ccc3c(c2)OCO3)n1-c1cccc(O)c1	.	.	?	/	?	.
Cc1ccccc1N1C(=O)NC(=O)/C(=C\c2cc(Br)c(N3CCOCC3)o2)C1=O	.	.	7.31µM	?	.	.
O=C(c1ccc(F)cc1)C(Cc1ccccc1)N1CCCCC1 (stereo unspecified)	.	.	.	.	.	.
COCCCn1c(N)c(C(=O)Nc2sc3c(c2C(=O)OC)CCCC3)c2nc3ccccc3nc21	.	.	.	.	.	.
CN(C)C1(CNC(=O)c2ccc(NS(=O)(=O)c3ccc(Cl)c(Cl)c3)cc2)CCCCC1	.	.	?	.	.	.
CSc1cc(-c2ccccc2)n(Cc2c(Cl)cccc2Cl)c(=O)c1C#N	3.3µM	.	?	.	?	.
O=c1[nH]c(=S)n(Cc2ccc(F)cc2)c(O)c1C=NCc1ccc2c(c1)OCO2	.	.	.	.	.	.
Cc1ccc(N2C(=O)NC(=O)C(CCc3ccccn3)(Cc3cccc(Cl)c3Cl)C2=O)cc1 (stereo unspecified)	.	.	.	.	.	.
CCN1C[C@@]2(COC)C3[C@@H](OC)[C@H]4[C@@H]1[C@@]3(C1C[C@H]3[C@H](OC(=O)c5ccccc5)C1[C@]4(OC(C)=O)C[C@H]3OC)[C@@H](OC)C[C@H]2O (stereo partly specified)	.	.	.	.	.	.
O=c1oc2cccnc2n1CCS(=O)(=O)c1ccc(F)cc1	.	.	21µM	?	.	.
O=c1c2ccccc2nc(/C=C/c2ccc(O)cc2)n1-c1cccc(O)c1	.	.	23µM	?	.	?
O=[N+]([O-])c1ccc([As](=O)(O)O)cc1	/	/	.	.	/	/
Cc1nc2cc(-c3cccc(F)c3)nn2c(C)c1CCC(=O)N1CCC2(CC1)OCCO2	.	.	.	.	?	.
COc1ccc(-n2c(-c3ccc(C)cc3)nc3ccccc3c2=O)cc1	.	.	.	.	.	.
COc1ccc2c(c1OC)C(=O)OC2C1c2cc3c(cc2CCN1C)OCO3 (stereo unspecified)	.	.	?	.	?	.
Oc1ccc(/C=N/NP(=S)(c2ccccc2)c2ccccc2)cc1	.	.	.	.	.	.
CC/C(=C\C=C\[C@@H]1C=C[C@@H]2CCC[C@H]2[C@@H]1C(=O)c1ccc[nH]1)[C@@H]1O[C@@H]([C@@H](C)C(=O)O)CC[C@@H]1C	?	10µM	?	?	?	8.2µM
O=C(c1ccc(Cl)cc1)C1CCCN(Cc2ccc3nonc3c2)C1 (stereo unspecified)	.	.	?	.	.	.
CC(C)CCNC(=O)c1c(N)n(CC2CCCO2)c2nc3ccccc3nc12 (stereo unspecified)	?	?	2.31µM	5.17µM	?	?
Oc1ccc(CCNCc2cc3c(cc2Br)OCO3)cc1	.	.	/	/	?	.
Cc1ccccc1-n1c(O)c(C=Nc2ccc(N(C)C)cc2)c(=O)[nH]c1=O	.	.	.	?	2.31µM	.
SMILES	KB-3-1 cytotox	HT1080-NT tox	MCF10A rerep	SW480 rereplic	KB-V1 MDR tox	HT1080 IDH1KD tx
COCCN(C(=O)COC(=O)Cc1ccccc1)c1c(N)n(Cc2ccccc2)c(=O)[nH]c1=O	.	.	.	.	.	.
Cc1ccc(OP(=O)(NCc2ccccc2)Oc2ccc(C)cc2)cc1	?	.	?	?	15µM	.
O=P(O)(O)CN1CCNCCN(CP(=O)(O)O)CCNCC1	?	.	.	4.1µM	?	15µM
CC1CN(C)C(C)(C)CC1(O)c1ccccc1 (stereo unspecified)	.	.	16.4µM	?	.	.
ClCCN(CCCl)c1ccc(C=Cc2ccncn2)cc1	.	.	14.6µM	?	.	.
Cc1cc(C)c(OCC(=O)Nc2cccc(NC(=O)c3ccco3)c2)c(Br)c1	.	?	.	.	21µM	?
O=[N+]([O-])c1ccc(-c2ccc(C=Nc3cccc4ccccc34)o2)cc1	.	?	8.2µM	11.6µM	.	.[9.24 µM]
COc1ccccc1N1CCN(Cc2c[nH]c3ccccc23)CC1	.	?	.	.	?	?
CC1=C(O)C(=O)C=C2C1=CC=C1C2(C)CCC2(C)C3CC(C)(C(=O)O)CCC3(C)CCC12C (stereo unspecified)	?	4.61µM	?	?	?	1.64µM
N#CC(C#N)=NNc1ccc(-n2ccc(C(F)(F)F)n2)cc1	?	?	?	?	.	4.61µM
CC(C)Nc1ccc(Nc2ccccc2)cc1	18.4µM	/	?	23.7µM	.	/
C[C@]12CC3CC(N)(C1)C[C@@](C)(C3)C2	.	.	.	.	.	.
COC(=O)C1=C(c2ccc(S(C)(=O)=O)cc2)C[C@@H]2CC[C@H]1N2C(=O)N1CCC(C)CC1	.	.	.	.	.	.
CCc1ccc(N2C(=O)NC(=O)/C(=C/c3cccn3CCOc3ccc(C)cc3)C2=O)cc1	.	.	21µM	?	.	.
COc1cccc(CNC2CN3CCC2CC3)c1OC (stereo unspecified)	.	.	.	.	.	.
Cc1cccc(/C(N)=N/OC(=O)N2CCOCC2)c1	.	?	?	?	?	11µM
O=c1cccc2n1CC1CC2CN(CC(O)CN2CC3CC(C2)c2cccc(=O)n2C3)C1 (stereo unspecified)	.	.	.	.	.	.
O=C(Nc1ccccc1C(F)(F)F)c1cccn(Cc2ccccc2)c1=O	.	/	/	/	.	/
CC12CCC3C(CCC4(O)CC(O)CCC34C=O)C1(O)CCC2C1=CC(=O)OC1 (stereo unspecified)	1.3µM	1.6µM	?	?	?	1.5µM
O=C1NC(=S)NC(=O)C1=Cc1cccn1-c1ccc(O)cc1	?	?	?	.	.	23µM
COc1ccc(CC2NCC(O)C2OC(C)=O)cc1 (stereo unspecified)	0.18µM	1.8µM	?	.	0.18µM	0.13µM
COCc1cc(C2SCC(=O)Nc3c2c(=O)[nH]n3C(C)C)ccc1OC (stereo unspecified)	.	.	.	.	.	.
